“And” between values parts separate entries of the source, which are not always exact repeats. Identical values can stand only once. About 2,600 (0.6%) of roughly 430,000 compounds were called active. This is one part of a sample in which actives are shown more often than they occur. Unmarked numbers belong to inactive results. Rule as the data show it: active = inhibition mostly above about 37% (no sharp cut-off); inactive = mostly below about 20%.
These molecules were tested on PriA–SSB C-terminal tail interaction (Klebsiella pneumoniae) (assay: inhibitors of Klebsiella pneumoniae PriA binding to SSB C-terminal tail, primary screen, biochemical, AlphaScreen (AID 1272365;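 also: plate controls were negative control peptide for no effect and reference peptide for full effect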)). Conditions: AlphaScreen SSBct-PriA binding, biotinylated peptide; at 33 µM, stronger effect = higher value.
For `O=C(c1cc2ccccc2o1)N1CCN(C(=O)C2CC2c2ccccc2)CC1` (centres undefined), the inhibition was 2%.
Molecule `CC(C)CS(=O)(=O)C1CCN(C(=O)c2cccc(Oc3ccc(F)cc3)c2)CC1` has an inhibition of -1%.
`COc1ncc(NC(=O)c2snnc2C)cn1` was tested, and the inhibition was 1%.
`CC(=NNC(=O)C(c1ccncc1)N1CCOCC1)c1ccc(Br)cc1` (centres undefined) was tested, and the inhibition was 1.79%.
Work on `CSc1ccccc1NC(=O)C(=O)NCCC(O)c1ccc2c(c1)OCO2` (centres undefined) yielded an inhibition of 13%.
For `CCOC(=O)c1c(C)n(-c2ccc(C)cc2)c2ccc(OCC(O)Cn3ccnc3)cc12` (centres undefined), the inhibition was 83% (active) and 46% (active).
Molecule `CCOc1ccccc1C(=O)N1CCC(Oc2cccc(C)n2)CC1` has an inhibition of -8%.
With `O=C(O)/C=C\C(=O)NCc1ccc2c(c1)OCO2` the inhibition was -5%.
`COc1ccc(C)cc1NC(=O)Cc1cc(=O)[nH]c(SCc2ccc(F)cc2)n1` gave an inhibition of -4%.
`O=C(Cc1csc(NC(=O)c2ccccc2)n1)NCc1ccccn1` gave an inhibition of 0%.
`Nc1cncc2cccnc12` showed an inhibition of -8%.
For `Cc1cc(=O)[nH]c(-n2ncc(C(=O)Nc3ccc(OC(F)(F)F)cc3)c2C)n1`, the inhibition was -10%.
`Oc1ccc(CN2CCCCCC2)c2cccnc12` was tested, and the inhibition was 124% (active).
`CC(C)CC(COCc1ccc(Cl)cc1)N1CCN(C(=O)c2ccc(C(F)(F)F)cc2)CCC1=O` (centres undefined) showed an inhibition of -5.16%.
`Cc1ccc(NC(=O)CCc2csc(NC(=O)c3ccc(=O)[nH]c3)n2)cc1Cl` gave an inhibition of -9%.
`FC(F)Sc1ccc(-c2csc(Nc3ccccc3)n2)cc1` was tested, and the inhibition was -4%.
`Cc1cc(-c2nnc(NC(=O)Cc3ccccc3)o2)n(C)n1` showed an inhibition of 14%.
`c1ccc(-c2ccc(N3CCNCC3)nn2)nc1` was tested, and the inhibition was 100% (active).
`Cc1cccc2[nH]c(COc3ccc(F)cc3)nc12` showed an inhibition of -4%.
In the case of `COc1cc(C(CCN2CCN(c3ccccc3)CC2)c2c(OC)cc(OC)c3ccc(=O)oc23)cc(OC)c1OC` (centres undefined), the inhibition is reported as -0.54%.
Work on `COc1ccc(C(=O)CC(SCCO)c2ccc(F)cc2)cc1OC` (centres undefined) yielded an inhibition of -1%.
`CC(C)Oc1ccc(C(=O)Nc2cc(=O)n(C)c(=O)n2C)cc1` was tested, and the inhibition was -9.4%.
`Cc1ccc(C(=O)Oc2ccc(C(=S)N3CCOCC3)cc2)cc1` showed an inhibition of -12.7%.
With `Cc1ccc(Cl)cc1-n1ccn(CC#N)c(=O)c1=O` the inhibition was -5%.
`N#Cc1nc(-c2cccc3ccccc23)oc1N` gave an inhibition of -28.7%.
In the case of `CSc1ccccc1C(=O)Nc1nnc(-c2cc(C)nn2C)o1`, the inhibition is reported as 6% and 0%.
`COc1ccc(-n2nnc(C(=O)OCc3ccccc3C)c2C)cc1` gave an inhibition of -5%.
Molecule `Cc1ccc(OCc2nc(C#N)c(N3CCCC3)o2)cc1` has an inhibition of -11.1%.
Work on `Cc1cc(N2CCC(NC(=O)c3ccc4ncsc4c3)CC2)n[nH]1` yielded an inhibition of -7%.
`c1ccc(-c2nc3ccc4ncccc4c3nc2-c2ccccc2)cc1` gave an inhibition of -12%.
`CCC(=O)N1CCc2ccc(NC(=O)CCC3CCCC3)cc2C1` gave an inhibition of -6%.
In the case of `COCCNC(=O)NC[C@H]1CCCN1c1ccccc1`, the inhibition is reported as 6%.
For `O=C(CN1C(=O)C2C3C=CC(C3)C2C1=O)Nc1nc(-c2ccccn2)cs1` (centres undefined), the inhibition was 84.8% (active).
`COc1cc(NC(=O)Cc2c(C)noc2C)ncn1` was tested, and the inhibition was -19%.
`CC(NC(=O)c1ccco1)C(=O)Nc1nc(-c2ccccn2)cs1` (centres undefined) was tested, and the inhibition was 74.4% (active).
In the case of `O=c1oc2ccccc2cc1-c1nc(-c2ccncc2)n[nH]1`, the inhibition is reported as 0%.
`COc1ccc(NC(=O)Nc2nnc(SCC(=O)Nc3cccc([N+](=O)[O-])c3)s2)cc1` gave an inhibition of -16%.
Molecule `COC(=O)C1CCN(C(=O)CCc2csc3nc(-c4ccc(OC)cc4)cn23)CC1` has an inhibition of -11%.
`Cn1nc2cc(Br)ccc2c1C(=O)N1CCc2ncncc2C1` showed an inhibition of 1%.
For `O=C(NCc1ccc2c(c1)OCO2)C(=O)NC[C@H](O)c1cccc2ccccc12`, the inhibition was -1%.
`Cc1cc(OCC(=O)NC2CCN(C)CC2)ccc1[N+](=O)[O-]` was tested, and the inhibition was -23%.
In the case of `COc1cccc2c1C(=O)c1c(O)c3c(c(O)c1C2=O)CC(O)(C(C)=NNC(=O)c1ccc(Cl)c(Cl)c1)CC3OC1CC(N)C(O)C(C)O1` (centres undefined), the inhibition is reported as 57.5% (active).
For `CCOC(=O)N1CCN(C(=O)Cn2nc(C(F)(F)F)n(C)c2=O)CC1`, the inhibition was 2%.
For `O=C(NC[C@]1(O)CCc2ccccc21)c1ccccc1F`, the inhibition was -14%.
In the case of `CCCCOc1ccc(C(=O)Nc2ccc3c(c2)C(=O)N(C)C3=O)cc1`, the inhibition is reported as -4%.
`COc1ccc(OC)c(C(=O)Nc2nnc(Cc3ccc(Cl)s3)o2)c1` showed an inhibition of -12%.
In the case of `COc1cc2nc(N(CCN(C)C)C(=O)c3ccc(S(=O)(=O)N(C)Cc4ccccc4)cc3)sc2cc1OC`, the inhibition is reported as 24%.
With `CC1CCN(C(=O)Cn2c(-c3ccncc3)nc3ccccc32)CC1` the inhibition was 4%.
With `Cc1ccccc1-c1nc(CSc2nc(C)c(Cc3ccccc3)c(=O)[nH]2)c(C)o1` the inhibition was 7%.
With `Cc1cccc(-n2cnc(C(=O)NNC(=S)Nc3ccccc3)c2)n1` the inhibition was 66.5% (active).
`COC(=O)C1CCN(C(=O)C(=O)c2c[nH]c3ccccc23)CC1` gave an inhibition of 6%.
Molecule `COc1ccc(-c2noc(CN3N=NC4C(=O)N(c5ccc(C)c(F)c5)C(=O)C43)n2)c(OC)c1` (centres undefined) has an inhibition of 6%.
With `O=[N+]([O-])c1cc(C(F)(F)F)ccc1NN=C1CCCC1` the inhibition was 43.5% (active).
For `COCCN1CCCc2ccc(NS(=O)(=O)CCc3ccccc3)cc21`, the inhibition was 34% (active).
`Cc1nnc(NC(=O)CSc2nnc(-c3ccccc3C)o2)s1` showed an inhibition of 11%.
For `CCCN1CCCc2cc(CCNS(=O)(=O)c3ccc(NC(C)=O)cc3)ccc21`, the inhibition was 85% (active).
Molecule `O=C(c1ccc(S(=O)(=O)N2CCCCC2)cc1)N(c1cccc(Cl)c1)C1C=CS(=O)(=O)C1` (centres undefined) has an inhibition of -8%.
Work on `N#CCCSc1ccccc1NC(=O)c1ccc([N+](=O)[O-])o1` yielded an inhibition of -9%.
`COc1cn2c(cc1=O)C(=O)N(CCNC(=O)C1(c3ccc(Cl)cc3)CCCC1)CC2` was tested, and the inhibition was -13% and -15%.

— PubChem BioAssay AID1272365 (Small Molecule Screening Facility, UW Madison, 2018)
